In PubChem BioAssay (NCATS):
Inconclusive results are not listed. A call without a number means that no potency is given here. Activity calls are given as the source filed them. The call rests on the fitted dose curve; in most records, active means well fitted cell-killing curve with a large enough effect; inconclusive means small, poorly fitted or top-dose-only effect; inactive means flat fitted curve, though single readings scatter.

Assay: Cell Viability - LYMP2-006 (AID 978); further: nearly all actives have a fitted effect of over 60% in size
Settings: LYMP2-006 lymphoblastoid cell viability, qHTS; series mostly up to 92.2 µM
Text: NIH Chemical Genomics Center [NCGC]
NIH Molecular Libraries Screening Centers Network [MLSCN]
National Institutes of Environmental Health Sciences [NIEHS]
National Toxicology Program [NTP]
We have developed a 1536-well cell-based assay for quantitative high throughput screening (qHTS) against a number of cell lines to determine in vitro cytotoxicity of small molecules. This particular assay uses a human lymphoblastoid cell line (LYMP2-006) purchased from Coriell Institute for Medical Research.
NCGC Assay Protocol Summary:
The CellTiter-Glo luminescent cell viability assay (Promega) is a homogeneous method to measure the number of viable cells in culture. The end point readout of this assay is based on quantitation of intracellular ATP, an indicator of metabolic activity, using the luciferase reaction. Luciferase catalyzes the oxidation of beetle Luciferin to oxyluciferin and light in the presence of ATP. The luminescent signal is proportional to amount of ATP present.
Using the CellTiter-Glo luminescent cell viability assay, the amount of cellular ATP was measured in the lymphoblastoid cell line with complete culture medium following compound treatment for 24 hours. The assay was performed in opaque white Kalypsys 1536-well plates. In the screen, tetraoctylammonium bromide was used as positive control. Library compounds were measured for their ability to cause acute toxicity in the cell line, as reflected by a decrease in intracellular ATP levels, in a concentration-dependent manner. […] AC50 values were determined from concentration-response data modeled with the standard Hill equation.
qHTS protocol for CellTiter Glo lymphoblastoid cellular assay
[Step] [Parameter] [Value] [Description]
1. Reagent; 5 uL; 2500 lymphoblastoid cells/well
2. Time; 5 hr; 37 C incubation
4. Controls; 23 nL; Tetraoctylammonium bromide 6.4pM to 92 uM
5. Time; 24 hr; 37 C incubation
6. Reagent; 5 uL; CellTiter Glo reagent
7. Time; 30 min; Room Temperature
8. Detection; Luminescence; Viewlux plate reader
Keywords: cell viability, cytotoxicity, lymphoblastoid cell line, luminescence, NTPHTS, NTPHTS_NCGC, NIEHS, DSSTox, MLSMR, MLSCN, NIH Roadmap, qHTS, NCGC
Potency means the concentration at half of the fitted maximal effect.

SMILES	Potency
Oc1c(Cl)c(Cl)cc(Cl)c1Cl	inactive
CC(C)(Cl)Cl	inactive
Nc1ccc(-c2ccc(N)cc2)cc1	inactive
C/C=C/C=O	inactive
O=[N+]([O-])c1ccc(Cl)cc1	inactive
N#C/C=C/C#N	25.1 µM (active)
O=Cc1ccc(Cl)cc1Cl	inactive
CCCCCCCCCCCOC(=O)c1ccccc1C(=O)OCCCCCCCCCCC	inactive
Nc1ccc([N+](=O)[O-])cc1[N+](=O)[O-]	inactive
Cc1ccc([N+](=O)[O-])cc1	inactive
Cc1cccc(N)c1C	inactive
Clc1cc(Cl)c(Cl)c(Cl)c1	inactive
N#CC(O)c1ccccc1 (stereo not given)	inactive
O=C(O)c1cc(Cl)ccc1Cl	inactive
N#C/C(N)=C(/N)C#N	inactive
S=c1[nH]c2ccccc2[nH]1	inactive
O=[N+]([O-])c1cccc(O)c1	inactive
CC(C)(C)OOC(=O)c1ccccc1	inactive
O=[N+]([O-])CCO	inactive
CCN(CC)CCO	inactive

SMILES	Potency
Nc1c(Cl)cc([N+](=O)[O-])cc1Cl	inactive
ClCCOCCCl	inactive
O=[N+]([O-])c1cc(Cl)c(Cl)cc1Cl	inactive
COC(C)(C)C	inactive
BrCC(Br)C1CCC(Br)C(Br)C1 (stereo not given)	inactive
CN(C)C(=O)Cl	inactive
Cc1cc(C)cc(OP(=O)(Oc2cc(C)cc(C)c2)Oc2cc(C)cc(C)c2)c1	inactive
Nc1cccc(Cl)c1	inactive
C1CC2OC2CC1C1CO1 (stereo not given)	inactive
CC(C)(C)c1ccccc1O	inactive
NNC(N)=S	inactive
c1ccc2c(c1)CCNC2	inactive
Nc1ncc([N+](=O)[O-])s1	inactive
[O-][Cl+2]([O-])O	inactive
OCCCCO	inactive
O=S(=O)(O)F	inactive
Nc1ccc([N+](=O)[O-])cc1N	inactive
C/C=C/CC#N	inactive
ClCCCCl	inactive
CC(C)(Cl)[N+](=O)[O-]	inactive
